{"source": "PubChem BioAssay AID920", "about": "(The Scripps Research Institute Molecular Screening Center, 2007)", "note": "Out of some 200,000 compounds screened, about 700 (0.35%) were called active. The sample as a whole holds a higher share of actives than the screen did. Values without a mark were called inactive.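 The calls were made as follows: active = inhibition above a set limit, the mean inhibition across all tested compounds plus 3 SD (cut at about 34% in these data); inactive = the rest.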"}
{"test": "STAT1 signaling inhibitors, primary screen, cell-based, HTS, luciferase reporter (AID 920);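 also: 0% = IFN-gamma with DMSO and 100% = IFN-gamma with 300 µM nifuroxazide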", "details": "NIH 3T3 STAT1-luciferase reporter, IFN-gamma, luminescence; at 5.5 µM; hits give high values"}
{"smiles": "COc1ccc(CCNC(=O)COC(=O)/C=C/c2cccs2)cc1OC", "inhibition": "9.78%"}
{"smiles": "CCC1CCCCN1CCCNC(=O)c1cc2c(Cl)nc3ccccc3c2s1", "note": "(configuration not stated)", "inhibition": "-24.2%"}
{"smiles": "COc1ccccc1C(=O)NNC(=O)c1ccc(NC(=O)c2ccccc2)cc1", "inhibition": "3.37%"}
{"smiles": "Cc1ccc(Oc2ccc(N)cc2)cc1", "inhibition": "-19.6%"}
{"smiles": "CCCOC1CCCN(Cc2cn(C)nc2-c2ccccc2F)C1", "note": "(configuration not stated)", "inhibition": "-4.18%"}
{"smiles": "CC[C@H]1CN2CCc3cc(OC)c(OC)cc3[C@@H]2C[C@@H]1C[C@H]1NCCc2cc(OC)c(OC)cc21", "inhibition": "71.5% (active)"}
{"smiles": "COc1ccc(C2CC(c3cccs3)=NN2C(=O)CSc2nncs2)cc1OC", "note": "(configuration not stated)", "inhibition": "17%"}
{"smiles": "COc1ccc(-c2noc(-c3ccc(C)cc3)n2)cc1", "inhibition": "-36.1%"}
{"smiles": "CCOc1ncccc1C(=O)OCc1cn2cc(Cl)ccc2n1", "inhibition": "-9.01%"}
{"smiles": "Cc1ccc(C2=Nc3c(ccc4ccccc34)C(c3ccncc3)=NN2)cc1", "inhibition": "66.7% (active)"}
{"smiles": "O=C(CN1CCN(c2ccccn2)CC1)N1CCc2ccccc21", "inhibition": "-3.17%"}
{"smiles": "COc1ccc(C2=NN(C(=O)CCC(=O)O)C(c3cccs3)C2)cc1OC", "note": "(configuration not stated)", "inhibition": "3.75%"}
{"smiles": "Cc1ccc(N(C(=O)Cc2cccs2)C2C=CS(=O)(=O)C2)cc1Cl", "note": "(configuration not stated)", "inhibition": "0.68%"}
{"smiles": "COc1cc(C)c(Cl)cc1S(=O)(=O)n1ccnc1", "inhibition": "7.39%"}
{"smiles": "O=C(CCN1CCN(c2ccccc2)CC1)NNC(=S)Nc1ccccc1", "inhibition": "12.2%"}
{"smiles": "CN(c1ccc2nc3ccccc3c(=O)n2n1)C1CCCCC1", "inhibition": "90.1% (active)"}
{"smiles": "CCOc1cc(NC(=O)c2ccccn2)c(OCC)cc1NC(=O)c1ccc(OC)cc1", "inhibition": "3.8%"}
{"smiles": "O=C(NCCCO)/C(=C\\C=C\\c1ccccc1)NC(=O)c1ccccc1Cl", "inhibition": "3.7%"}
{"smiles": "S=C(NCCc1ccccc1)N1CCn2cccc2C1c1ccncc1", "note": "(configuration not stated)", "inhibition": "21.8%"}
{"smiles": "Cc1nc2ccc(NC(=S)N3CCC(C)CC3)cc2nc1C", "inhibition": "-19.9%"}
{"smiles": "COc1ccc(C(=O)Nc2ccccc2C(=O)N/N=C/c2ccccc2OC)cc1", "inhibition": "58.5% (active)"}
{"smiles": "COc1ccc(C2CC(c3cccs3)=NN2c2ccc(F)cc2)cc1OC", "note": "(configuration not stated)", "inhibition": "-5.19%"}
